Measurements: PubChem BioAssay (NCATS)
Inconclusive results are not listed. Activity calls are given as the source filed them. Unless noted, calls come from the whole dose curve; as a rule, active = well fitted curve in the direction sought with a large enough effect; inconclusive = small, poorly fitted or top-dose-only effect, or another doubt; inactive = no such curve, though single readings can be large; an effect the other way counts as inactive or inconclusive.

Columns and labels:
[1] = molecular target: Glucocorticoid receptor (Homo sapiens) (UniProt P04150); experiment: GR-EFC Redistribution (AID 451; calls by dose curve; note: potency is the fitted concentration of half-maximal effect); conditions: CHO-K1 GR-EFC translocation, beta-gal luminescence, 2 h
Glucocorticoid receptor (Homo sapiens), sequence (P04150 whole entry, looked up, the tested form may be a part): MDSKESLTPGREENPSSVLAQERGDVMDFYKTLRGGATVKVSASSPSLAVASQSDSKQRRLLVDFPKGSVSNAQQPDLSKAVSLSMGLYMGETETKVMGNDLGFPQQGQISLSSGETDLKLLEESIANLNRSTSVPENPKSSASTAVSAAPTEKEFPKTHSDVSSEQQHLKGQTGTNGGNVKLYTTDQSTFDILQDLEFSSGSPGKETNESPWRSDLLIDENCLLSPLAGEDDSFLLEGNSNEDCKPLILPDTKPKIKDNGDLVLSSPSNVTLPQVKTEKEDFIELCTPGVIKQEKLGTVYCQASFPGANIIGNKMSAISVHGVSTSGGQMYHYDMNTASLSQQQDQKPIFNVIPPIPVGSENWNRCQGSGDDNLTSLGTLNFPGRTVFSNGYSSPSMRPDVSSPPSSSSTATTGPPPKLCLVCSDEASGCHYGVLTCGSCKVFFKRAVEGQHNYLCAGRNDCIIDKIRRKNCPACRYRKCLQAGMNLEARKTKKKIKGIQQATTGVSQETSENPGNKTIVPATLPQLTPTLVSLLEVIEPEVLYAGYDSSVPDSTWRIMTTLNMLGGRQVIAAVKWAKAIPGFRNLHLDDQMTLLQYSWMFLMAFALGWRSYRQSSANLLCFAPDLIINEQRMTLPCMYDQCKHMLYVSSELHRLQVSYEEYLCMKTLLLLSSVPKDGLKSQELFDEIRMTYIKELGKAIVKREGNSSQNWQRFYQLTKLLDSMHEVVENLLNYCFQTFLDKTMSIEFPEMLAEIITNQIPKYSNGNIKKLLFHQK
How it was run: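 CHO-K1 cells expressing nuclear EA and GR-ED fragments of b-gal; compounds titrated up to 46 uM final, 2 h at 37 C. GR nuclear translocation read as complemented b-gal luminescence after 1 h RT detection.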

[2] = molecular target: Mitogen-activated protein kinase 10 (Mus musculus) (UniProt Q61831); experiment: JNK3 AlphaScreen Assay (AID 530; active = well fitted curve in either direction with a large enough effect, not every such curve was filed as active;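 note: kinase came from lysate of stimulated human HepG2 cells; signal reports phosphorylation of biotinylated GST-cJun 1-79 at Ser73 with 10 µM ATP; series mostly up to about 57 µM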)
How it was run: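 qHTS format: compounds tested as titrations against IL-1beta/TNF-alpha-activated HepG2 lysate JNK3 with biotin-GST-cJun substrate and 10 uM ATP at room temperature. Loss of anti-phospho-cJun AlphaScreen signal indicates inhibition.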

[3] = molecular target: Ubiquitin carboxyl-terminal hydrolase 1 (Homo sapiens) (UniProt O94782); experiment: Inhibitors of USP1/UAF1: Pilot qHTS (AID 504865); note: nearly all actives have a fitted effect of over 35% in size; note: potency is the fitted concentration of half-maximal effect
Ubiquitin carboxyl-terminal hydrolase 1 (Homo sapiens), sequence (O94782 whole entry, looked up): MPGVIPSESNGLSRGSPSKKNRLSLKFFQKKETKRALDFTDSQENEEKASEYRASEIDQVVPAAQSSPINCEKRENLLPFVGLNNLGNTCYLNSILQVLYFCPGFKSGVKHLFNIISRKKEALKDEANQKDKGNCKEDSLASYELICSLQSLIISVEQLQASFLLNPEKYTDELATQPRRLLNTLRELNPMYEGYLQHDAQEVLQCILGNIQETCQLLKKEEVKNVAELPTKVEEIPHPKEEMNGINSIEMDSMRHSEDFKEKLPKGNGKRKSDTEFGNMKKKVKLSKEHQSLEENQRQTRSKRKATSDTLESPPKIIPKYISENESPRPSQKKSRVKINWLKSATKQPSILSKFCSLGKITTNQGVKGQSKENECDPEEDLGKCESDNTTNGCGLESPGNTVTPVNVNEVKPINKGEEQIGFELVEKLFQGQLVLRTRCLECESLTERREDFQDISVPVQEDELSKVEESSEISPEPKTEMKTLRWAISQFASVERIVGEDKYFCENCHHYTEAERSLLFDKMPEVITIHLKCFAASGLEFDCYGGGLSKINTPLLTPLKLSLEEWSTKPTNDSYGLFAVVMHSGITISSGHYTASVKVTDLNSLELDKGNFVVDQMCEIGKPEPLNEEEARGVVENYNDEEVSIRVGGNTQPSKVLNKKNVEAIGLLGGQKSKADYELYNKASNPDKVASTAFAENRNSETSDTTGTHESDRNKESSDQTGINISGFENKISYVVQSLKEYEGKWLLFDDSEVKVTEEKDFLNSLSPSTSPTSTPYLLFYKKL
How it was run: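 1nM USP1/UAF1 + cpd, 15 min RT; start w/ Ub-Rho 150nM final; kinetic FL 480/540 nm, 6 reads q60 s. Buffer 50mM HEPES pH 7.8, 0.5mM EDTA, 1mM TCEP, 0.01% Tween-20, 0.1 mg/ml BSA.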

[4] = molecular target: DNA dC->dU-editing enzyme APOBEC-3G (Homo sapiens) (UniProt Q9HC16); experiment: qHTS for inhibitors of Vif-A3G interactions: Validation (AID 588379)
DNA dC->dU-editing enzyme APOBEC-3G (Homo sapiens), sequence (Q9HC16 whole entry, looked up): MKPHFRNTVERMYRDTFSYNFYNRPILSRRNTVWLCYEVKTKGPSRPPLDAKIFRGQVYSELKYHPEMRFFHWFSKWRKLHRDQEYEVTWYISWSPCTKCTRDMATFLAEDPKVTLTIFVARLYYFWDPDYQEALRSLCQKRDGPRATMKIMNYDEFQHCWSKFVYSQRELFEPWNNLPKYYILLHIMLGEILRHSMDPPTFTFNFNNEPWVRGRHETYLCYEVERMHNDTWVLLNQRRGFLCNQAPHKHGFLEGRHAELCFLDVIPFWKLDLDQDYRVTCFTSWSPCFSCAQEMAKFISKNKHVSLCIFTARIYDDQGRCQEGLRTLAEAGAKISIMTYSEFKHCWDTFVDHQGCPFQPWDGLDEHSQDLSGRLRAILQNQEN
How it was run: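 HeLa cells stably expressing Vif and A3G-eYFP, 700 cells/well, incubated overnight at 37 deg C, then exposed to compound overnight at 37 deg C. Inhibition of Vif-mediated degradation read as increased yellow fluorescence (Ex 488/Em 500-530) by laser-scanning cytometry.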

[5] = tested on: Zika virus NS2B-NS3 protease; experiment: Primary screen GU AMC qHTS for Zika virus inhibitors (AID 1347154); note: nearly all actives have a fitted effect of over 70% in size
How it was run: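 Unlinked Zika NS2B hydrophilic domain–NS3 protease complex at 25 nM in 10 mM Tris-HCl pH 8.0, 0.01% Tween 20, with an AMC peptide substrate. Fluorescence change (340/450 nm) over 15 min at room temperature, normalized to controls, fitted to 4-parameter Hill.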

[6] = Primary qHTS for small molecule stabilizers of the endoplasmic reticulum resident proteome: Secreted ER Calcium Modulated Protein (SERCaMP) assay (AID 1508630)
How it was run: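 GLuc-SERCaMP-expressing SH-SY5Y cells, pretreated 16 h with compound, are challenged with thapsigargin to empty ER calcium stores; after 4 h, coelenterazine is added directly to the medium and luminescence is imaged.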

[7] = molecular target: Glucocorticoid receptor (Homo sapiens) (UniProt P04150); experiment: GR-GFP Redistribution (AID 450;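 active = compounds whose dose series gives a full or clear partial fitted curve of increased nuclear translocation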; note: potency is the fitted concentration of half-maximal effect); conditions: U2OS GR-GFP nuclear translocation, laser cytometry, 2 h
[8] = molecular target: 3',5'-cyclic-AMP phosphodiesterase 4B (Homo sapiens) (UniProt Q07343); experiment: qHTS Assay for Inhibitors of PDE-IV (AID 607; active = well fitted activation curve with a large enough effect in the main read-out, with a control signal flat, not every such curve was filed as active)
3',5'-cyclic-AMP phosphodiesterase 4B (Homo sapiens), sequence (Q07343 whole entry, looked up): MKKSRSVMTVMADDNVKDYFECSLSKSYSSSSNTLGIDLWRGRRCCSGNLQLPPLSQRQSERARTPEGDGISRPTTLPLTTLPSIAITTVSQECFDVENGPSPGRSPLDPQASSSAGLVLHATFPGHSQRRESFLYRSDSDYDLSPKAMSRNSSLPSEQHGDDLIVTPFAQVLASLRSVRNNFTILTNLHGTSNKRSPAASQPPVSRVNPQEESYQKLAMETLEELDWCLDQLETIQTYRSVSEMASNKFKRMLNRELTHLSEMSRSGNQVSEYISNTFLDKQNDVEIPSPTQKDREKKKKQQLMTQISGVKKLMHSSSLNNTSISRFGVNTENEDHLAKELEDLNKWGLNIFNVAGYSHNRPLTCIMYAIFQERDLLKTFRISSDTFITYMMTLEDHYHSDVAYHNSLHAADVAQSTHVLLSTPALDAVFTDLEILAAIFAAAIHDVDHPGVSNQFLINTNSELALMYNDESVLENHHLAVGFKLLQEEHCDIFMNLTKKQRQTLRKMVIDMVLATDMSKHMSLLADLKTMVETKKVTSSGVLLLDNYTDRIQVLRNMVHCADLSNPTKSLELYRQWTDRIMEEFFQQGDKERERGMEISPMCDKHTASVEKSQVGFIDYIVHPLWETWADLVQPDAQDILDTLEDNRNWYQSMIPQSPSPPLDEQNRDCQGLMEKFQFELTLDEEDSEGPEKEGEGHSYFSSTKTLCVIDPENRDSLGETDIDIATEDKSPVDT
How it was run: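 Live HEK293 cells with a modified cyclic nucleotide-gated (CNG) channel report intracellular cAMP via membrane-potential dye fluorescence (ex 535/em 590 nm). Endogenous PDE-IV was targeted. Compounds were tested at up to 22.9 uM final; RO 20-1724 100 uM served as control.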

[9] = molecular target: Cytochrome P450 3A4 (Homo sapiens) (UniProt P08684); experiment: qHTS Assay for Inhibitors and Substrates of Cytochrome P450 3A4 (AID 884); note: potency is the fitted concentration of half-maximal effect; nearly all actives have a fitted effect of over 50% in size
Cytochrome P450 3A4 (Homo sapiens), sequence (P08684 whole entry, looked up): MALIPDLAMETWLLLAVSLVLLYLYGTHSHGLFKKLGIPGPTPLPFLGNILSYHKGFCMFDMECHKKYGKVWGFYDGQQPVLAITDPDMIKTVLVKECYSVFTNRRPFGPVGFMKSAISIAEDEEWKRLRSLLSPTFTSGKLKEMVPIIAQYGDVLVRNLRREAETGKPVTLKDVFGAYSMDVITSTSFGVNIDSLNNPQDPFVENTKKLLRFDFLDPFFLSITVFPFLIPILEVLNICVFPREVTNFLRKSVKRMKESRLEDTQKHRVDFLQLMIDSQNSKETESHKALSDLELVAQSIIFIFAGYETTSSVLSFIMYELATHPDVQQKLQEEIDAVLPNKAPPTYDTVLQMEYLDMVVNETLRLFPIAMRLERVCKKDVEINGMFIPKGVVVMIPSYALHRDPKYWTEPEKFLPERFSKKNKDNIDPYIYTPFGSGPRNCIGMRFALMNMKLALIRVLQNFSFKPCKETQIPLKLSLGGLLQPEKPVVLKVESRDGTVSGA
How it was run: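 20 nM human CYP3A4 with 25 uM Luciferin-PPXE (at KM) in 200 mM KPO4, preincubated 10 min with compound; NADPH regeneration started a 60 min RT reaction. Luciferin detected by luminescence, normalized to 57 uM ketoconazole as full inhibition.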

[10] = molecular target: Cytochrome P450 3A4 (Homo sapiens) (UniProt P08684); experiment: qHTS Assay for Activators of Cytochrome P450 3A4 (AID 885); note: nearly all actives have a fitted effect of over 65% in size
How it was run: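 Quantitative HTS format: compounds preincubated with 20nM human CYP3A4 and Luciferin-PPXE substrate at KM, reaction started by NADPH regeneration, stopped after 60 min, luciferase luminescence read 20 min later.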

[11] = molecular target: Cytochrome P450 2C19 (Homo sapiens) (UniProt P33261); experiment: qHTS Assay for Inhibitors and Substrates of Cytochrome P450 2C19 (AID 899); note: potency is the fitted concentration of half-maximal effect; nearly all actives have a fitted effect of over 60% in size
Cytochrome P450 2C19 (Homo sapiens), sequence (P33261 whole entry, looked up): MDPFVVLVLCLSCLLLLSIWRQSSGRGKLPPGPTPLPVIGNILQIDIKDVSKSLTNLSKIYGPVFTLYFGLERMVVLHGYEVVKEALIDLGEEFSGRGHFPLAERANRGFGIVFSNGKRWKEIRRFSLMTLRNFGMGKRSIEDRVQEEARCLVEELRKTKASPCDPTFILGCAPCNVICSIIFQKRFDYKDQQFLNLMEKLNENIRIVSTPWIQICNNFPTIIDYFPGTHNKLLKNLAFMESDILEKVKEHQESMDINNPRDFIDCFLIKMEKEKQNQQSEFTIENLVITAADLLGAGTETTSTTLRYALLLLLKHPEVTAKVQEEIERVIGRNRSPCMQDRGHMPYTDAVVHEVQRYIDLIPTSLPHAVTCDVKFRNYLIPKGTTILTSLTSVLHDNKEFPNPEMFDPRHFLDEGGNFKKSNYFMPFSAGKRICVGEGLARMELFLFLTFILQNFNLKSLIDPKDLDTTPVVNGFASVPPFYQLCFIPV
How it was run: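 5 nM human CYP2C19 with 10uM Luciferin-H EGE (at KM) in 50mM KPO4, compound preincubated 10 min at 37C, then NADPH regeneration for 60 min at 37C. Luciferin read by luminescence after detection reagent; normalized to 57uM ketoconazole as full inhibition.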

Measured: Potency

C[C@H](O)CO[C@H]1[C@H]2O[C@H]3[C@H](O)[C@@H](O)[C@@H](O[C@H]4[C@H](O)[C@@H](O)[C@@H](O[C@H]5[C@H](O)[C@@H](O)[C@@H](O[C@H]6[C@H](O)[C@@H](OC[C@H](C)O)[C@@H](O[C@H]7[C@H](O)[C@@H](OC[C@H](C)O)[C@@H](O[C@H]8[C@H](O)[C@@H](O)[C@@H](O[C@@H]([C@@H]1O)[C@@H](CO)O2)O[C@@H]8CO)O[C@@H]7CO)O[C@@H]6CO)O[C@@H]5CO)O[C@@H]4CO)O[C@@H]3CO
inactive: [1] > 46 µM | [2] | [3] | [4] | [5] | [6]

CN1CCc2cc3c(cc2[C@@H]1[C@@H]1C(=O)Oc2c1ccc1c2OCO1)OCO3
inactive: [7] > 46 µM | [1] > 46 µM | [2] | [8] | [10] | [4] | [5] | [6]
active: [9] 1.26 µM | [11] 20 nM

CC(C)C[C@@H](NC(=O)OCC1c2ccccc2-c2ccccc21)C(=O)O
inactive: [1] > 46 µM | [4] | [5] | [6]

NCCCCCCNS(=O)(=O)c1cccc2ccccc12
inactive: [7] > 46 µM | [1] > 46 µM | [2] | [8] | [10] | [4] | [5] | [6]
active: [9] 6.31 µM

C[C@@H]1c2ccccc2CN1CC1=NCCN1
inactive: [7] > 46 µM | [1] > 46 µM | [2] | [8] | [10] | [4] | [5] | [6]
active: [3] 50.1 µM

Cc1cc(Cn2cnc3c2C[C@@H](C(=O)O)N(C(=O)C(c2ccccc2)c2ccccc2)C3)ccc1N(C)C
active: [11] 1580 nM
inactive: [7] > 46 µM | [8] | [3] | [4] | [5] | [6]

CCN(CC)C[C@@H]1CCCCN1CC(=O)N1c2ccccc2C(=O)Nc2cccnc21
inactive: [2] | [8] | [10] | [4] | [5] | [6]

CCOC(=O)C1=C(C)NC(c2ccccc2)=C(C(=O)OCc2ccc([N+](=O)[O-])cc2)[C@@H]1C#Cc1ccccc1
inactive: [7] > 46 µM | [1] > 46 µM | [2] | [8] | [4] | [5] | [6]

COc1ccc(C(OCCN2CCC[C@@H](C(=O)O)C2)(c2ccc(OC)cc2)c2ccc(OC)cc2)cc1
inactive: [7] > 46 µM | [1] > 46 µM | [2] | [8] | [10] | [4] | [5] | [6]
